Screens as filed in PubChem BioAssay.
Only some compounds are listed: those with a hit (about 7% of all), similar ones and a draw of the others.
a7 integrin act = activators of alpha7 integrin expression for muscular dystrophy; 350,000 tested, 0.064% active; Potency, µM (titrated, usually from 38.3 µM), hits mostly activators; alpha7betagal myoblasts, beta-gal FDG fluorescence, 48 h; note: nearly all actives have a fitted effect of over 60% in size
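Alpha7betagal+/- myoblasts (passage 13) were plated 16-24 hr, then exposed to compounds (1:260 dilution of DMSO stock) for 48 hours at 37C. After MPER lysis, β-galactosidase reporter activity was read as FDG fluorescence (ex 480/em 540) after 30 minutes.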
ATXN2 expr inh = ATXN2 expression inhibition. HEK-293 ATXN2-luciferase reporter, luminescence, 24 h. Potency, µM (doses to about 57 µM), actives largely listed as inhibitors. 360,000 tested, 0.72% active. AID 1745845; note: nearly all actives have a fitted effect of over 55% in size
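qHTS (up to 57 uM final) was run with 24 h compound exposure of reporter cells at 37 °C. Each well was multiplexed: SteadyGlo luminescence measured ATXN2-luciferase expression after a fluorogenic Gly-Phe-AFC viability readout (25 uM final).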
S2 tox = reduces viability in counter-screen for ATXN expression inhibitors | AID 651635 | Potency, µM (titrated, usually from 56.7 µM), actives largely listed as cytotoxic | S2 cells (HEK-293 line with an ATXN2-luciferase reporter) viability, CellTiter-Fluor protease fluorescence, 24 h | 400,000 tested, 0.49% active; note: nearly all actives have a fitted effect of over 40% in size
DRD3 agonist = activates the human D3 dopamine receptor | AID 652048 | P35462 | max activation, % | D3R DiscoveRx beta-arrestin cells, luminescence, 90 min | 410,000 tested, 0.58% active; in the data active = max activation above about 30%
Target sequence (P35462 whole entry, looked up): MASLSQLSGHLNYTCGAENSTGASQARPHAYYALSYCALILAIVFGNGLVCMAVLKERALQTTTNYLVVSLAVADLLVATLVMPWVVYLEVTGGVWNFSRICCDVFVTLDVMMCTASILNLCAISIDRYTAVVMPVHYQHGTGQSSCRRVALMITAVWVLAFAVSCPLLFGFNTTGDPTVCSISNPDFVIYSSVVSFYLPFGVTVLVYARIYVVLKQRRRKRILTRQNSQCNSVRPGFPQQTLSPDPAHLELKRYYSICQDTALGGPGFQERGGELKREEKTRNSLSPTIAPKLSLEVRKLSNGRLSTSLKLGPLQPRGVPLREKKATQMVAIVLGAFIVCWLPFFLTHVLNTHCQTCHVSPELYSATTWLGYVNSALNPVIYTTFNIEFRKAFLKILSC
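Cells at 1500/well, incubated overnight, then treated with pinned compounds (dopamine as control) for 90 min at 37 degrees C. DiscoveRx reagent added for 30 - 60 minutes at room temperature; luminescence read.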
DRD3 antagonist = blocks the human D3 dopamine receptor; P35462; D3R cells, DiscoveRx beta-arrestin luminescence, antagonist mode; active compounds read low; max response, negative = inhibition, %; 360,000 tested, 2.5% active; in the data active = max response below about -50%; inconclusive = no clear call, values can overlap the other calls
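Cells plated overnight at 1500 cells/well, then exposed to library compounds with dopamine controls for 90 minutes at 37 degrees C. DiscoveRx reagent added for 30–60 minutes at room temperature; luminescence read, quantitative HTS format.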
IL-1B inflam inh = inflammasome signaling inhibition, IL-1 beta readout. THP-1 LPS/ATP IL-1B secretion, AlphaLISA, 16 h; active compounds read low. activity change, % at 57.5 µM. 360,000 tested, 4.7% active; in the data active = activity change below about -50%; inconclusive = mostly about -30% to -49%
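Secreted IL-1B measured by AlphaLISA bead assay after 16 h compound exposure of THP-1 cells; compounds (final up to 57.5 uM) added 1 h before LPS (250 ng/mL) and ATP (1.25 mM) stimulation; lower signal means less secretion.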
Of the large screens only hits and unclear results are named; the others gave an inactive call. Unless noted, calls come from the whole dose curve; as a rule, active = well fitted curve in the direction sought with a large enough effect; inconclusive = small, poorly fitted or top-dose-only effect, or another doubt; inactive = no such curve, though single readings can be large; an effect the other way counts as inactive or inconclusive.

C[C@@H](Cc1ccccc1)NCCC(c1ccccc1)c1ccccc1	S2 tox inconclusive (no result: a7 integrin act, ATXN2 expr inh, DRD3 antagonist, IL-1B inflam inh)
COc1cc(C[C@@H](C)N)c(OC)cc1I	IL-1B inflam inh -64 (no result: a7 integrin act)
CCC1C2CC3C4N(C)c5ccccc5C45CC(C2C5O)N3[C@@H]1O (some centres undefined)	DRD3 antagonist -69.9 (no result: ATXN2 expr inh)
O=c1c2ccccc2nc(/C=C/c2ccc([N+](=O)[O-])o2)n1-c1ccc(O)cc1	ATXN2 expr inh 12.6µM, S2 tox 10µM, DRD3 antagonist inconclusive, IL-1B inflam inh -87.7
O=C1SC(Cc2ccccc2)C(=O)N1c1ccccc1 (centres undefined)	a7 integrin act 7.9µM
COC(=O)C[C@]1(C(=O)OC)CN(C#N)N(c2ccc(Cl)cc2)C12c1ccccc1-c1ccccc12	ATXN2 expr inh 4µM, S2 tox 5.6µM, DRD3 antagonist -74, IL-1B inflam inh -105
CC(CCc1ccccc1)NC(C)C(O)c1ccc(O)cc1 (centres undefined)	DRD3 antagonist -70.5 (no result: a7 integrin act)
CCC(C)NC(=O)c1c(N)n(CCCOC)c2nc3ccccc3nc12 (centres undefined)	IL-1B inflam inh inconclusive (no result: S2 tox)
CC[C@H]1[C@@H]2C[C@H]3[C@@H]4N(C)c5ccccc5[C@]45C[C@@H](C2[C@H]5O)N3[C@@H]1O (some centres undefined)	none (no result: a7 integrin act, ATXN2 expr inh, DRD3 antagonist, IL-1B inflam inh)
O=C(COc1ccc(Cl)cc1)N1CCN(C/C=C/c2ccccc2)CC1	S2 tox inconclusive, IL-1B inflam inh -75
c1ccc2c(c1)Sc1ccccc1N2C[C@@H]1CN2CCC1CC2	none (no result: a7 integrin act, ATXN2 expr inh, DRD3 antagonist, IL-1B inflam inh)
COC(=O)C1=C(c2ccc(OC(F)(F)F)cc2)C[C@@H]2CC[C@H]1N2C(=O)N1CCC(C)CC1	ATXN2 expr inh inconclusive, S2 tox 28µM
CCN(CC)C(=O)c1ccc(NC(=O)C2=C(C)OCCS2)cc1	none
ClCCN(CCCl)c1ccc(-n2cnc3c(Cl)ncnc32)cc1	ATXN2 expr inh 16µM, IL-1B inflam inh -96 (no result: S2 tox)
CC1C(OC(=O)CCC(=O)NC(C)(C)CO)O[C@H]2OC3(C)CC[C@H]4[C@H](C)CCC1C24OO3 (some centres undefined)	IL-1B inflam inh -68.2
COc1ccc(C(CNC(=O)c2ccc3c(c2)CCC3)N(C)C)cc1 (centres undefined)	DRD3 antagonist -81
CN1CC[C@]23c4c5ccc(O)c4OC2C(O)C=CC3[C@H]1C5 (some centres undefined)	none (no result: a7 integrin act)
CC(Cc1ccccc1)NCCC(=O)NC(C)Cc1ccccc1 (centres undefined)	none (no result: ATXN2 expr inh)
COC(=O)C1=C(c2cc3ccccc3s2)C[C@@H]2CC[C@H]1N2C(=O)NCc1ccc(C(F)(F)F)cc1	ATXN2 expr inh inconclusive, S2 tox inconclusive, DRD3 antagonist inconclusive, IL-1B inflam inh -52
CCCC[n+]1cc(=N)o[n-]1	none
COC(=O)C(c1ccccc1)C1CCCCN1 (centres undefined)	none (no result: a7 integrin act, ATXN2 expr inh, S2 tox, DRD3 antagonist, IL-1B inflam inh)
COc1cccc(CCNCc2cccc(C(F)(F)F)c2)c1	IL-1B inflam inh -135.5
CCC(C(=O)N1C[C@H]2C[C@@H](C1)c1cccc(=O)n1C2)c1ccccc1 (some centres undefined)	none
Cc1ccc(Cn2c(SCc3ccc(C(=O)NC4CCCC4)cc3)nc3ccncc32)cc1	ATXN2 expr inh inconclusive, S2 tox inconclusive (no result: a7 integrin act, DRD3 antagonist, IL-1B inflam inh)
CC(C)Oc1cccnc1N(C)C1CCN(Cc2ccccc2)CC1	DRD3 antagonist -95.4 (no result: a7 integrin act)
Cc1ccc(S(=O)(=O)Oc2ccccc2C=C2C(=O)NC(=O)NC2=O)cc1	S2 tox inconclusive, DRD3 antagonist inconclusive, IL-1B inflam inh -54.9 (no result: ATXN2 expr inh)
O=C(Cc1ccccc1)Oc1ccc(N2C(=O)C3CCCCC3C2=O)cc1 (centres undefined)	none
N#CSCC(=O)N1c2ccccc2CCc2ccccc21	ATXN2 expr inh inconclusive, S2 tox inconclusive, IL-1B inflam inh -51
COC(=O)C1=C(c2cccc(OCc3ccccc3)c2)C[C@@H]2CC[C@H]1N2C(=O)NCc1ccc(C(F)(F)F)cc1	S2 tox inconclusive, DRD3 antagonist inconclusive, IL-1B inflam inh -55
O=C1NC(=O)C(=Cc2ccccc2Oc2ccc(F)cc2)C(=O)N1	none
COC(=O)C1=C(c2ccc(Cl)c(C(F)(F)F)c2)C[C@@H]2CC[C@H]1N2C(=O)NCCOc1ccc(OC)cc1	ATXN2 expr inh inconclusive, S2 tox inconclusive, DRD3 antagonist inconclusive, IL-1B inflam inh -63
